# From PubChem
# Measles CPE = protection of cells from measles virus. AID 841. 140,000 tested, 1.5% active. protection (pct of control), % at 4 µM. Measles virus-infected cells, CPE protection, absorbance; in the data active = protection mostly above about 24%, no sharp cut-off; inactive = mostly below about 26%
# sdo1 growth = sdo1-depleted yeast growth rescue | S. cerevisiae sdo1-depleted JHY4D growth rescue, OD600 30 h; active compounds read high; pdr5 snq2 efflux-pump mutant strain | z-score at 10 µM | 140,000 tested, 0.21% active | AID 817;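 active = z-score above 3 at both the 24 hr and the 30 hr optical density reads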;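 also: z-score against mean and SD of all compound wells on the same plate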
# ROMK mod = modulators of human ROMK potassium channel; P48048; Tet-inducible ROMK, thallium flux fluorescence; actives lie on both sides; B-score at 10 µM; 130,000 tested, 2% active; AID 1918;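 active = signal ratio slope over the read window, or its plate-corrected B-score, at least 3 SD from the plate mean, either direction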;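 also: B-score of the F/F0 ratio slope over 7 to 12 s after thallium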
# Target sequence (P48048 whole entry, looked up): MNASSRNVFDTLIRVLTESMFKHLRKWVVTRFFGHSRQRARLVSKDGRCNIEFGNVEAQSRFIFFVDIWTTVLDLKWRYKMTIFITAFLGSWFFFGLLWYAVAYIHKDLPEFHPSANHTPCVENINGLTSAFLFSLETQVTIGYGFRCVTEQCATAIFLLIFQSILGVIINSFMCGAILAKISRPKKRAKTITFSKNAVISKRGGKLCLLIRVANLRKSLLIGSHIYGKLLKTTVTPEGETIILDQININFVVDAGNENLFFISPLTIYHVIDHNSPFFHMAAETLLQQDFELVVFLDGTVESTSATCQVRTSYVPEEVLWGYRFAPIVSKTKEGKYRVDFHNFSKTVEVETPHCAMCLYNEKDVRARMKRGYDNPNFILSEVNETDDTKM
# INS promoter inh = TRM-6 insulin promoter activity inhibition; 130,000 tested, 0.9% active; TRM-6 cells (human fetal islet line), insulin promoter-eGFP reporter, imaging; reporter expression induced with tamoxifen; AID 1273; inhibition, % at 2 µM;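 active = inhibition above the mean plus 3 SD, with well images judged a real hit on visual review, cut at about 60% in these data, passing the limit was not always enough; inconclusive = inhibition over the cutoff but images rejected on review; inactive = inhibition not above the cutoff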
# SDO1 rescue DR = confirmation of growth rescue in SDO1-depleted yeast, bone marrow failure. shares compounds with sdo1 growth. S. cerevisiae JHY4D (SDO1-depleted) growth rescue, OD600, 30 h; active compounds read high; efflux-deficient strain, SNQ2 and PDR5 mutated. 440 tested, 44% active. OD recovery (no concentration beside the values);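 active = yeast growth recovered at 30 hours, either rising with dose fitted slope above 0.001 or with average optical density gain above 0.07, some results past the limit were not filed as active; inactive = growth falling with dose or no effect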;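 also: gain in OD600 from 0 h to 30 h averaged across all seven doses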
# Active calls of the source: *; ? = inconclusive; . = no result shown. Rows were chosen to be rich in hits. Some 3% of all compounds tested hit in one or more screens of this group.
SMILES,Measles CPE,sdo1 growth,ROMK mod,INS promoter inh,SDO1 rescue DR
CCCCCCc1c(O)nc(SCCN2CCOCC2)[nH]c1=O,.,.,-0.84,0,.
C=CCN(CC=C)C(=S)NC(=O)c1ccc(-c2ccccc2)cc1,15,-2.6,10*,-30,.
COc1ccc(OC)c(NC(=O)c2ccccc2N(Cc2ccccc2)S(C)(=O)=O)c1,.,.,0.14,17,.
O=C(O)c1ccc(-c2nc(-c3ccccc3)cs2)cc1,.,.,-0.92,-18,.
Cn1c(=O)[nH]c(=O)c2c1nc(N1CCCC1)n2CCCSc1nnnn1-c1ccccc1,7,2.4,0.32,-9,0.1
Cc1ccc(NC(=O)C2CCCO2)cc1[N+](=O)[O-] (configuration not stated),17,0.74,.,.,.
COc1ccc(OCC(O)Cn2c(Nc3ccccc3)nc3c2c(=O)n(C)c(=O)n3C)cc1 (configuration not stated),4,1.2,.,.,0.052*
COc1ccc(C2C(C(=O)c3ccco3)=C(O)C(=O)N2c2nnc(C)s2)cc1 (configuration not stated),.,.,-0.32,.,.
CCOc1ccc(NC(=O)c2ccncc2)cc1,0,4.1*,0.15,6,0.062
Cc1cc(NC(=O)CSc2nnc(-c3ccco3)n2Cc2ccco2)no1,3,-0.3,1,-35,.
CCOc1cc(C#N)c(NC(=O)c2cccnc2)cc1OCC,5,1.4,.,.,0.058
Cc1cc(C)nc(N(C#N)S(=O)(=O)c2ccc(Br)cc2)n1,6,12*,0.051,-13,0.037
COc1ccc(C(O)c2nc3ccccc3s2)cc1 (configuration not stated),4,10*,.,-61,0.053
CCCCn1c(C)nc2c(=O)n(C)c(=O)[nH]c21,29*,2.4,.,73*,0.074*
CN1CCN(S(=O)(=O)c2ccc3c(c2)OCCO3)CC1,21,0.29,2.1,-25,.
CCN(CC)S(=O)(=O)c1ccc(C(=O)Oc2cc(C)[nH]c(=O)c2[N+](=O)[O-])cc1,.,.,-0.054,-18,.
O=C(NCCO)c1nc(NCCO)c2ccccc2n1,24,5.6*,.,-70,0.031
COCC(C)NC(=O)NC1(C(F)(F)F)Oc2ccc(Cl)cc2O1 (configuration not stated),12,-0.59,-0.75,71*,.
O=C(NCc1ccccc1)c1cccc(Br)n1,44*,15*,-0.72,0,0.063
CCCCCC(=O)N/N=C/c1cccs1,7,0.02,.,-71,.
CCN1CCN(C(=O)CN2C(=O)c3cccc4cccc2c34)CC1,21,0.56,-0.047,44,.
O=S(=O)(C(=CNc1ccccc1)S(=O)(=O)c1ccccc1)c1ccccc1,4,-0.15,.,.,.
COc1cc(CC(=O)OCn2nnc3ccccc3c2=O)cc(OC)c1OC,.,.,0.31,.,.
CCc1cc(=O)oc2cc(OC(C)C(=O)O)c(Cl)cc12 (configuration not stated),6,3.1*,.,.,0.092*
CCOc1c2ccc(C(=O)NCc3ccc(C(F)(F)F)cc3C(F)(F)F)cc2nn1C,1,-0.73,-0.42,.,.
SMILES,Measles CPE,sdo1 growth,ROMK mod,INS promoter inh,SDO1 rescue DR
O=[N+]([O-])c1cc(S(=O)(=O)N2CCCC2)ccc1N/N=C/c1cccs1,1,1.5,0.11,-23,0.055
CCC(=O)OCCn1c(=O)c2cc3c(=O)n(CCOC(=O)CC)c(=O)c3cc2c1=O,20,2.6,.,10,0.083*
COc1ccc(/C=C/C2=CC(C)(C)NC(=S)N2)cc1OC,.,.,1.1,0,.
CCN(CC)S(=O)(=O)c1ccc(Cc2ncc(C(F)(F)F)cc2Cl)s1,3,12*,-1.1,-25,0.076*
CCc1ccc(S(=O)(=O)NCCc2csc(-c3cccnc3)n2)s1,3,4.4*,.,.,0.052
CCOc1cc(C(=O)N2CCCC2)cc(OCC)c1OCC,7,1.8,-0.04,-412,0.042
COc1ccc2c(c1)CCc1c(C(=O)NCCc3ccc(OC)c(OC)c3)noc1-2,2,0.22,.,.,0.037
COC(=O)CCCC(=O)NC(C)c1cnn(-c2ccccc2C)c1C (configuration not stated),.,.,0.058,0,.
COc1ccc(CCNC(=O)c2cc(-c3ccc(C)c(C)c3O)n[nH]2)cc1OC,12,2.3,0.13,25,0.053
c1ccc(-c2nc(NCC3CCCO3)c3oc4ccccc4c3n2)cc1 (configuration not stated),80*,-1.3,-1.3,-25,.
Cc1onc(-c2c(F)cccc2Cl)c1C(=O)NC1CCSC1=O (configuration not stated),12,5*,-0.49,17,0.059
